Test results published in PubChem BioAssay (NCATS).
Records with an inconclusive call do not appear. Activity calls are given as the source filed them. Calls follow the shape of the dose curve; as a rule, active = well fitted curve in the direction sought with a large enough effect; inconclusive = small, poorly fitted or top-dose-only effect, or another doubt; inactive = no such curve, though single readings can be large; an effect the other way counts as inactive or inconclusive.

Key:
[1] = target: Glutathione peroxidase 1 (Homo sapiens) (UniProt P07203); assay: Primary qHTS Assay for Inhibitors of Recombinant Selenoprotein Glutathione Peroxidase 1 (GPX1) (AID 1845191); also: nearly all actives have a fitted effect of over 65% in size
Sequence of Glutathione peroxidase 1 (Homo sapiens) (P07203 whole entry, looked up): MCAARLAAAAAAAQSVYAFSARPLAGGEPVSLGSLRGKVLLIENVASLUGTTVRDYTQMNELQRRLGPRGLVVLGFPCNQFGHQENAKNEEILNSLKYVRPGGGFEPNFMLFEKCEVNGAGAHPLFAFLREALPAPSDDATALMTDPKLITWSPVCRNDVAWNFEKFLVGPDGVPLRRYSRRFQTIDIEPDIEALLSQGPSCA
Outline: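 Recombinant GPX1 (10 nM final) was preincubated with compound for 30 min at room temperature, then reacted with 1 mM GSH, 0.5 mM CHP, 0.5 mM NADPH and 100 nM glutathione reductase; NADPH fluorescence (340/450 nm) was read at 0 and 15 min.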

[2] = target: Phospholipid hydroperoxide glutathione peroxidase GPX4 (Homo sapiens) (UniProt P36969); assay: Primary qHTS Assay for Inhibitors of Recombinant Selenoprotein Glutathione Peroxidase 4 (GPX4) (AID 1845192); also: series mostly up to about 50 µM; nearly all actives have a fitted effect of over 65% in size
Sequence of Phospholipid hydroperoxide glutathione peroxidase GPX4 (Homo sapiens) (P36969 whole entry, looked up): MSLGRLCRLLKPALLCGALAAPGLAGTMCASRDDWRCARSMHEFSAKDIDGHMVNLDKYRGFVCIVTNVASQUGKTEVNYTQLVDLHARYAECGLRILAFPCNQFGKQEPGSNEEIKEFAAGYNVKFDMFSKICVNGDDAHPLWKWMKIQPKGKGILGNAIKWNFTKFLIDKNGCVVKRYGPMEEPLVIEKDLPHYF
Outline: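 GR-coupled readout: 100 nM GR, 1 mM GSH, 0.5 mM NADPH; NADPH fluorescence (ex 340/em 450 nm) read at t=0 and after 15 min RT. GPX4 200 nM, preincubated 30 min with compound; substrate 0.5 mM CHP.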

[3] = target: Luciferin 4-monooxygenase (Photinus pyralis) (UniProt P08659); assay: Primary firefly luciferase (FLuc) qHTS assay for identification of artifact compounds. (AID 1845220); also: nearly all actives have a fitted effect of over 60% in size
Outline: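 Reaction readout was CCD-imaged luminescence, taken 5 min after adding 10 nM purified firefly enzyme to compound-treated wells holding 10 uM luciferin and ATP in pH 7.6 buffer.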

[4] = Primary fluorescence-based thiol-reactive (MSTI) qHTS assay for identification of artifact compounds. (AID 1845221); also: nearly all actives have a fitted effect of over 65% in size; also: potency is read from the fitted curve at half-maximal effect
Outline: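 Thiol-reactive compounds detected by quenching of 4 uM MSTI fluorescence (525/598 nm) after 1 h room-temperature dark incubation in PBS pH 7.4, 2% DMSO. qHTS titration; percent inhibition Hill-fitted against Acetyl-MSTI/MSTI controls.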

[5] = system: Nanoluciferase (engineered Oplophorus gracilirostris luciferase); assay: Primary Nanoluciferase (NLuc) qHTS assay for identification of artifact compounds. (AID 1845222);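 also: NLuc secreted into diluted conditioned medium of S16 cells; series mostly up to about 54 µM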
Outline: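 Concentration-response data were obtained by luminescence after 5 min with Nano-Glo substrate at 1:100. The enzyme was diluted S16 NLuc-expressing cell medium, preincubated with compound for 15 min at RT. Curves were fitted with a 4-parameter Hill model.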

Measured: Potency

C=C1CC23CC(=O)C4C(CO)(CO)CCCC4(C)C2CCC1C3 (stereo not given)
inactive: all assays above

C=C1[C@H](OC(C)=O)[C@H]2[C@@H](OC(=O)c3ccccc3)[C@@H](C)C[C@]2(O)[C@@H](OC(C)=O)[C@H](C)/C=C/C(C)(C)C(=O)[C@H](OC(C)=O)[C@H]1OC(C)=O
inactive: all assays above

Cc1ccc(Cl)cc1N(CC(=O)Nc1c(F)cccc1F)S(C)(=O)=O
inactive: all assays above

COc1cc(/C=C/C(=O)O[C@@H]2O[C@H](CO)[C@@H](O)[C@H](O)[C@H]2O)ccc1O
active: [4] 4.65 µM
inactive: all other assays above

C[C@@H]1O[C@@H](O[C@H]2[C@@H]3C=CO[C@@H](O[C@@H]4O[C@H](CO)[C@@H](O)[C@H](O)[C@H]4O)[C@@H]3[C@@]3(CO)O[C@@H]23)[C@H](O)[C@H](OC(=O)/C=C/c2ccc(O)cc2)[C@H]1OC(=O)/C=C/c1ccc(O)cc1
inactive: all assays above

C[C@]12CCC[C@](C)(C(=O)O)C1CCC13CC(CO)C(CCC12)C3 (stereo not given in full)
inactive: all assays above

C=CC(C)(C)C12Nc3c(ccc4c3OC(C)(C)C=C4)C1(O)CC1C(=O)N3CCCC3C(=O)N12 (stereo not given)
inactive: all assays above
